# Screens from PubChem BioAssay.
# LmPK inh: blocks Leishmania mexicana pyruvate kinase activity; Potency, µM (titrated, usually from 57.5 µM), for the others: top-dose activity change, negative = inhibition, usual class: inhibitors; AID 1721; purified LmPK, Kinase-Glo ATP luminescence, 1 h; actives 0.37% (n = 290,000); further: potency means the concentration at half of the fitted maximal effect
# Target sequence (Q27686 whole entry, looked up): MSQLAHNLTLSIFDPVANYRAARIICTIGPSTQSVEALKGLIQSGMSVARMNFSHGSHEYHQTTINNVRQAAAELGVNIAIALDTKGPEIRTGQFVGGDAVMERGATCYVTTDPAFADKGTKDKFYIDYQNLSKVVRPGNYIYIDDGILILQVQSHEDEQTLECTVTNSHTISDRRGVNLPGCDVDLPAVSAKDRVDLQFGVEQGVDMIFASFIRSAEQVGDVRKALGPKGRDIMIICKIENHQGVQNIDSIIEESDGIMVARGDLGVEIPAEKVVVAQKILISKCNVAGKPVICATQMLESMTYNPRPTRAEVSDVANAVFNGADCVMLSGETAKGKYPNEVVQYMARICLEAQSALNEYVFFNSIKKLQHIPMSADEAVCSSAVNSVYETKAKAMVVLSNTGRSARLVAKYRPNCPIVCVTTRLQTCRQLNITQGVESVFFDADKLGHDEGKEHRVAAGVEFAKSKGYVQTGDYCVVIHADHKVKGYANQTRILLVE
#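 Purified LmPK (0.1 nM) converted ADP (0.1 mM) to ATP with PEP (0.5 mM) in imidazole buffer pH 7.2 with KCl and MgCl2, 1 h at room temperature. ATP was read by Kinase-Glo luminescence; data normalized to uninhibited and no-enzyme controls.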
# HCMV inh: human cytomegalovirus inhibition | HFF cells, HCMV-luciferase reporter, 72 h; stronger effect = lower value | activity change, negative = inhibition, % at 57.5 µM | actives 4.5% (n = 410,000) | AID 1259415; in the data active means activity change below about -60%; inconclusive means no clear call, values can overlap the other calls; inactive means above about -39%
#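 Human foreskin fibroblasts infected with luciferase-reporter HCMV at MOI 1 PFU/cell, compounds at two doses. Luciferase measured 72 h post infection; normalized to buffer-only basal and Salinomycin (10uM) controls.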
# VACV mCherry inh: vaccinia inhibition (mCherry reporter) | actives 0.63% (n = 310,000) | Vaccinia virus mCherry reporter infection, fluorescence | Potency, µM (doses to about 36.5 µM), for inactives: at the highest dose activity change, negative = inhibition, actives largely listed as inhibitors; calls by dose curve; tested in A549 cells; further: potency means the concentration at half of the fitted maximal effect; nearly all actives have a fitted effect of over 35% in size
# Vaccinia Venus: inhibitors of vaccinia virus (Venus reporter); Vaccinia virus Venus reporter expression, fluorescence; Potency, µM (doses to about 36.5 µM), without a hit: top-dose activity change, negative = inhibition, actives largely listed as inhibitors; actives 0.46% (n = 330,000); AID 720580; calls by dose curve; tested in A549 cells; further: potency means the concentration at half of the fitted maximal effect; nearly all actives have a fitted effect of over 30% in size
# TbPYK inhibitor: blocks Trypanosoma brucei pyruvate kinase; actives 0.12% (n = 410,000); AID 624173; TbPYK enzyme, Kinase-Glo Plus ATP luminescence, 45 min; Potency, µM (titrated, usually from 76.8 µM), inactives show at the highest dose activity, negative = inhibition, usual class: inhibitors; further: potency means the concentration at half of the fitted maximal effect; nearly all actives have a fitted effect of over 50% in size
#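 T. brucei PYK with substrate was exposed to pin-transferred compounds across a concentration series, then started with 130 uM ADP (final). After 45 min at room temperature, Kinase-Glo Plus luminescence was read, normalized and curve-fitted.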
# Starred values were filed as active, the others as inactive; i = inactive; ? = inconclusive; . = no result shown; + = active, no number; [ ] = remark or other dose. An excerpt weighted towards active compounds, which were near 5% of everything screened. Unless noted, the call rests on the fitted dose curve; in most records, active means well fitted curve in the direction sought with a large enough effect; inconclusive means small, poorly fitted or top-dose-only effect, or another doubt; inactive means no such curve, though single readings can be large; an effect the other way counts as inactive or inconclusive. On the % scale 0 is the no-effect control and ±100 the full control effect.
SMILES,LmPK inh,HCMV inh,VACV mCherry inh,Vaccinia Venus,TbPYK inhibitor
CCOC(=O)N1CCN(C(=O)c2cc3c(s2)-c2ccc(Cl)cc2S(=O)(=O)C3)CC1,-2%[11.5 µM],-62*,.,.,-4%
CCOC(=O)Cc1csc(NC(=O)CN2C(=O)c3ccccc3S2(=O)=O)n1,3%,4,.,.,-2%
CC1CN(S(=O)(=O)c2cccc(-c3cn4ccccc4n3)c2)CC(C)O1 (stereo unspecified),-7%,-86*,?,-25%,-11%
O=C(c1cccs1)c1cn(CCOc2ccccc2F)c2ccccc12,.,40,-16%,-16%,-8%
COCCNC(=O)C1CCCN(C(=O)c2cncc(Br)c2)CC1 (stereo unspecified),.,0,3%,-9%,-2%
COc1cccc(NC(=O)CSc2nccn2-c2cccc(OC)c2)c1,3%,38,.,-26%,-6%
COc1cc(Br)cc(/C=N/NC(=O)Cc2ccc(C(F)(F)F)cc2[N+](=O)[O-])c1O,1%,-102*,20µM*,13µM*,3%
O=C(Nc1nnc(-c2cccc(F)c2)s1)Nc1ccccc1F,2%,-34,-4%,-20%,4%
COc1ccc(-n2nnc(-c3nsc(NC(=O)c4cccc(C)c4)n3)c2C)cc1OC,.,-100*,-11%,-11%,2%
CC(=O)N1CCc2cc(S(=O)(=O)CCC(=O)NCc3ccc(F)cc3)ccc21,-3%,-61*,.,.,6%
COc1cccc(-n2ccnc2SCC(=O)Nc2ccc(Cl)c(Cl)c2)c1,.,-61*,i,-9%,-4%
CCOC(=O)CSc1nc2ccc(NC(=O)CSc3nnnn3Cc3ccccc3)cc2s1,7%,4,.,.,5%
CCOc1ccc2nc(NC(=O)CS(=O)(=O)c3ccc(Cl)cc3)sc2c1,.,+,-10%,-2%,1%[15.4 µM]
COc1ccc(NC(=O)C2CCN(c3cc(-c4ccccc4)nc4ncnn34)CC2)cc1OC,2%,-89*,.,.,7%
COc1ccc(CC(=O)Nc2cc(S(=O)(=O)N3CCCCC3)ccc2C)cc1OC,0%,-69*,?,-27%,-16%
O=c1cnc2ccccc2n1Cc1ccc(Br)cc1,-4%,27,-20%,-15%,2%
CCOc1ccc(CC(=O)Nc2c(C(=O)c3ccc(F)cc3)oc3ccccc23)cc1OCC,.,1,8%,2%,1%
O=C(CCn1nc(-c2ccccc2)c2ccccc2c1=O)NN1CCOCC1,4%,-70*,-4%,5%,1%
CCCCc1c(C)c(C#N)c2nc3ccccc3n2c1Nc1c(C)n(C)n(-c2ccccc2)c1=O,-3%,-90*,-30%,-21%,5%
O=C1CCCC2=C1C(c1ccsc1)CC(=O)N2c1ccccc1F (stereo unspecified),-11%,-21,i,-5%,1%
CC[n+]1c(/C=C/N(C)c2ccccc2)sc2ccc(Cl)cc21,-4%,-97*,-8%,-9%,4%
Cc1ccc(CSc2ncnc3ccccc23)cc1,-1%,-31,-17%,-16%,-5%
Cc1ccc(NC(=O)CN(Cc2ccco2)Cc2ccccc2O)cc1C,-1%,-64*,-29%,-13%,-3%
Cn1c(/C(C#N)=C(\O)c2cccc(F)c2)nc2ccccc21,1%,140,-29%,-24%,4%
COc1ccc(-n2c(C)nnc2SCC(=O)NC2CC2)cc1,0%,-26,-14%,-5%,4%
SMILES,LmPK inh,HCMV inh,VACV mCherry inh,Vaccinia Venus,TbPYK inhibitor
COC1c2ccccc2C(=O)N1Cc1ccc(F)cc1 (stereo unspecified),0%,-21,-14%,-8%,-1%
Cc1nc(SC(C)C(=O)NCc2ccc3c(c2)OCO3)nc(C)c1C (stereo unspecified),.,21,-2%,-14%,-18%
COc1ccc(-c2nc(NC(=O)c3c(C)noc3C)sc2C)cc1,.,-61*,-13%,-9%,-2%
COc1cc(/C=C2\SC(=S)N(CCC(=O)NCCc3ccccc3)C2=O)cc(OC)c1OC,7%,7,0%,-3%,-6%
COC(=O)[C@@]1(Cc2ccc(OC)cc2)[C@H]2c3cc(C(=O)N(C)C)n(Cc4ccc(OC(F)(F)F)cc4)c3C[C@H]2CN1C(=O)c1ccccc1,4%,.,-21%,?,-2%
Cc1ccc(NC(=O)CN2C(=O)C(c3ccccc3)=NC23CCCCC3)cc1C,.,53,-19%,-19%,6%
COc1ccc(NC(=O)CN(C)CC(=O)Nc2cccc(F)c2)cc1S(=O)(=O)N1CCCCC1,.,-24,-18%,-24%,39%
Cc1cc(C)c2c(N)c3ccccc3nc2n1,-5%,-108*,.,.,15%
O=C(c1cc([N+](=O)[O-])ccc1N1CCOCC1)N1CCN(c2ccccc2)CC1,1%,-87*,.,.,.
COc1ccc(OC)c(N(CCN2C(=O)c3ccccc3C2=O)C(=O)CCl)c1,.,-98*,?,-29%,2%
CCc1nc2sc3c(O)cc(=O)[nH]c3c2cc1C,?,-81*,i,-12%,-24%
CN1CCN(c2ccc(-c3nc(-c4ccccc4)no3)cc2[N+](=O)[O-])CC1,.,-99*,-18%,-10%,-1%
CCC(=NCCc1c[nH]c2ccccc12)c1c(O)n(C)c(=O)n(C)c1=O,3%,-75*,.,.,2%
Cc1cccc(NC(=O)/C=C/c2ccc([N+](=O)[O-])s2)c1,-11%,-98*,-22%,-3%,-11%
Cc1cc(Cl)ccc1C(O)c1ncc(-c2cccc(F)c2)[nH]1 (stereo unspecified),.,17,24%,-12%,-3%
Cn1c(=O)c2sccc2n2c(CCCC(=O)Nc3ccc(Oc4ccccc4)cc3)nnc12,.,-65*,-5%,-13%,-1%
Cc1ccc(CSc2nc(=O)c3c(n2C)NC(=O)CC3c2ccc(OC(C)C)cc2)cc1 (stereo unspecified),.,6,0%,-2%,4%
Cc1ccccc1-c1nnc(SCC(=O)NCC2CCCO2)o1 (stereo unspecified),.,4,.,.,0%
CCOC(=O)C1CCCN(C(=S)NC(=O)/C=C/c2ccc(F)cc2)C1 (stereo unspecified),7%,-82*,.,.,-17%
CCN(CC)C(=O)CSc1nc2c(sc(=S)n2CC)c(=O)n1-c1ccccc1,-3%,-72*,.,.,0%
CCCCCC(C)NC(=S)NC(=O)c1cc(S(=O)(=O)N2CCOCC2)ccc1C (stereo unspecified),0%,-62*,-18%,?,-11%
Cc1ccc(CNC(=O)CCSCc2ccc(C)cc2)cc1,4%,-10,i,-12%,-1%
